# About 83,000 compounds went through this panel and 20% of them were active in at least one assay; those are over-represented in the sample as a whole.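 Single-dose data. Exposure time 48 hours. Values below 10 considered active.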 A number with no mark means an inactive call. Activity calls are given as the source filed them.
# Columns and labels:
# Test in all cases: NCI-60 one-dose screen, 48 h (100 = growth as untreated, 0 = no growth, -100 = all killed)
# Conditions in all cases: 10 µM unless noted
# NCI-H23 lung = test system: NCI-H23 lung
# NCI-H226 lung = test system: NCI-H226 lung
# NCI-H322M lung = test system: NCI-H322M lung
# HOP-62 NSCLC = test system: HOP-62 NSCLC
# NCI-H460 lung = test system: NCI-H460 lung
# HOP-92 NSCLC = test system: HOP-92 NSCLC
# NCI-H522 lung = test system: NCI-H522 lung
# A549/ATCC NSCLC = test system: A549/ATCC NSCLC
# 786-0 renal = test system: 786-0 renal
# COLO 205 colon = test system: COLO 205 colon
SMILES,growth (NCI-H23 lung),growth (NCI-H226 lung),growth (NCI-H322M lung),growth (HOP-62 NSCLC),growth (NCI-H460 lung),growth (HOP-92 NSCLC),growth (NCI-H522 lung),growth (A549/ATCC NSCLC),growth (786-0 renal),growth (COLO 205 colon)
NC(=S)N/N=C/Cc1ccccc1,99.6%,103%,105%,104%,110%,109%,100%,90.6%,106%,97.2%
CCOC(=O)C/C(C)=N\NC(=O)c1ccncc1,101%,112%,90.6%,97.7%,103%,-2.59% (active),95.3%,105%,92.1%,124%
O=C(NC(Cc1nnc2n(Cc3ccccc3)c(=O)c3c4c(sc3n12)CCCC4)c1ccc(Cl)cc1)c1ccccc1 (stereo not given),82.2%,97.6%,108%,77.2%,101%,76.8%,75.8%,98.9%,38.3%,106%
O=C(/C=C/c1ccco1)c1ccc(Nc2nc(Nc3ccc(F)cc3)nc(Nc3ccc(Cl)cc3)n2)cc1,59.5%,86%,48.3%,96.2%,61.7%,44.2%,76.8%,38.3%,84.4%,35.9%
NC(N)=NN=C(c1ccccc1)c1ccccc1,17.8%,51.4%,45.5%,28.6%,14.4%,60.7%,28.2%,50.8%,26.2%,-0.806% (active)
COC(=O)/C=C1\S/C(=N\NS(=O)(=O)c2ccc(C)cc2)N(c2ccccc2)C1=O,102%,97.8%,99.6%,99.4%,104%,91.4%,91.9%,98.6%,108%,121%
COc1cc(N2C(=O)c3nccnc3C2=O)cc(OC)c1OC,99.6%,114%,99.7%,95.9%,111%,89.9%,95.2%,105%,97.1%,111%
CC1CC(C(C)(C)C)C(=O)C(C(C)(C)C)C1 (stereo not given),109%,98.8%,107%,105%,108%,85%,90.8%,100%,100%,115%
CC(=O)OC[C@H]1OC(Sc2sc(C(=O)c3ccc(Br)cc3)c(N)c2-c2nc3ccccc3s2)[C@H](OC(C)=O)[C@@H](OC(C)=O)[C@@H]1OC(C)=O (stereo not given in full),23.8%,28.1%,83.5%,63.8%,44.3%,81.7%,63.8%,71.5%,62.7%,85%
Fc1c[c-]c(-c2ccccn2)c(F)c1.[CH3-].[Pt+2].c1ccc(P(C[PH+](c2ccccc2)c2ccccc2)c2ccccc2)cc1,-51.1% (active),3.56% (active),2.51% (active),0.563% (active),-68.8% (active),-80.7% (active),-24% (active),-0.672% (active),-52.5% (active),-29.9% (active)
COc1ccc(CNC(=O)C(O)C(Cc2ccccc2)NC(=O)c2[nH]c3ccccc3c(=O)c2C)cc1OC (stereo not given),102%,98.1%,104%,102%,103%,110%,93%,103%,101%,123%
Cn1cc2c(c1)-c1nc(Nc3ccccc3)ncc1CC2,38.3%,51.7%,52.9%,69.2%,42.5%,70.6%,84.9%,72%,87.2%,76.7%
COc1cc(OC)cc(C2CC(=O)Nc3c2c(C)nn3-c2nc3ccccc3[nH]2)c1 (stereo not given),5.52% (active),36.5%,59.9%,-44.2% (active),5.89% (active),0.274% (active),3.99% (active),15.2%,25.4%,51.4%
CCOC(=O)c1c2c(n3ccc(NC(=O)OC(C)(C)C)cc13)C(=O)c1ncccc1C2=O,-77.5% (active),-63.7% (active),-19.5% (active),-76.8% (active),-82.6% (active),-10.3% (active),-56.1% (active),-57.3% (active),-49.3% (active),-54.6% (active)
NC(N)=Nc1nc2ccccc2n2c1nc1ccccc12,36.3%,56.7%,43.7%,40.4%,8.12% (active),56.6%,16.1%,17.7%,33.5%,30.3%
CCOC(=O)c1ccc(N2NC(=O)/C(=C/c3ccc([N+](=O)[O-])o3)C2=O)cc1,108%,120%,99.8%,109%,111%,105%,60.7%,-1.33% (active),116%,129%
CCCCCCCCCCCCCCCCCCOc1ccc(CC(=O)OCC[N+]2(C)CCCC2)cc1,93.2%,92.6%,102%,101%,99.7%,110%,96.8%,97.2%,96.2%,107%
O=C(/C=C/c1ccc(Cl)nc1)c1ccc(Cl)cc1Cl,105%,103%,99.8%,106%,98%,110%,38.7%,94.4%,86.8%,111%
CN1CCN(CC(=O)Nc2nc(-c3cccc(NS(=O)(=O)c4cccc5c(N(C)C)cccc45)c3)cs2)CC1,57.6%,75.2%,105%,85.9%,55.7%,57.6%,67.7%,72.5%,79.5%,76.9%
CCc1c2c(nc3ccc(OC(=O)NCc4ccc(B5OC(C)(C)C(C)(C)O5)cc4)cc13)-c1cc3c(c(=O)n1C2)COC(=O)[C@]3(O)CC,-28.3% (active),-65.4% (active),5.73% (active),-5.68% (active),-16.7% (active),8.05% (active),-23.2% (active),4.61% (active),6.78% (active),7.58% (active)

# Reference: PubChem BioAssay (NCI)
